Test results from PMC8384837, “Expanding the binding specificity for RNA recognition by a PUF domain”.
Numbering of substitutions follows the chain as printed.

Columns and labels:
Test in all cases: yeast three-hybrid, YBZ-1, SC-Leu-His + 0.5 mM 3-AT, 4 days
Conditions in all cases: tags: N-Gal4 AD-HA kept; label: inside an RPR1-promoter hybrid RNA with tandem MS2 sites; ssRNA
PUM1 PUF domain R2-LPC = PUM1 PUF domain R2-LPC (Homo sapiens, UniProt Q14671 828-1176, N899L;Y900P;Q903C)
In short: (§1)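 Sequencing with Illumina followed PCR amplification of the repeat regions from transformants grown four days on SC-Leu (input) or SC-Leu-His + 0.5 mM 3-AT (selection). The transformants were strain YBZ-1 with a LexA–MS2 coat fusion and a HIS3 reporter, carrying Pumilio-1 PUF domain libraries and matching RNA elements. The interaction score is the log change in variant frequency from input to selection, computed in log2 with a pseudocount of 1 for absent variants.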

PUM1 PUF domain R2-KVA = PUM1 PUF domain R2-KVA (Homo sapiens, UniProt Q14671 828-1176, N899K;Y900V;Q903A)
In short: as §1

PUM1 PUF domain R7-CSR = PUM1 PUF domain R7-CSR (Homo sapiens, UniProt Q14671 828-1176, S1079C;N1080S;E1083R)
In short: as §1

PUM1 PUF domain R7-LMF = PUM1 PUF domain R7-LMF (Homo sapiens, UniProt Q14671 828-1176, S1079L;N1080M;E1083F)
In short: as §1

PUM1 PUF domain R8-PFR = PUM1 PUF domain R8-PFR (Homo sapiens, UniProt Q14671 828-1176, N1122P;Y1123F;Q1126R)
In short: as §1

PUM1 PUF domain R6-QYV = biological target: T1, PUM1 PUF domain R6-QYV (Homo sapiens, UniProt Q14671 828-1176, N1043Q;Q1047V)
T1 sequence: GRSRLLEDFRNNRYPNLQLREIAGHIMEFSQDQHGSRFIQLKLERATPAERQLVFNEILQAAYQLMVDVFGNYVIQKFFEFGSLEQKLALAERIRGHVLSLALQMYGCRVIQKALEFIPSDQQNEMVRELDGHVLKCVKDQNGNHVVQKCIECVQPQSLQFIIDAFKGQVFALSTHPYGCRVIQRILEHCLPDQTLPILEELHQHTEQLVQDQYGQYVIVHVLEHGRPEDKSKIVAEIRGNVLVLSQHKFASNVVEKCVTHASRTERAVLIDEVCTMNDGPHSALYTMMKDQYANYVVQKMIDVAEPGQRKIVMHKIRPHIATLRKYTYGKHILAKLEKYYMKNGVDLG
In short: as §1

PUM1 PUF domain R6-KYL = biological target: T2, PUM1 PUF domain R6-KYL (Homo sapiens, UniProt Q14671 828-1176, N1043K;Q1047L)
T2 sequence: T1 sequence with Q216K, V220L
In short: as §1

PUM1 PUF domain R6-IWG = biological target: T3, PUM1 PUF domain R6-IWG (Homo sapiens, UniProt Q14671 828-1176, N1043I;Y1044W;Q1047G)
T3 sequence: T1 sequence with Q216I, Y217W, V220G
In short: as §1

PUM1 PUF domain R3-DWV = PUM1 PUF domain R3-DWV (Homo sapiens, UniProt Q14671 828-1176, C935D;R936W;Q939V)
In short: as §1

PUM1 PUF domain R3-YYR = PUM1 PUF domain R3-YYR (Homo sapiens, UniProt Q14671 828-1176, C935Y;R936Y;Q939R)
In short: as §1

PUM1 PUF domain R2-NYP = PUM1 PUF domain R2-NYP (Homo sapiens, UniProt Q14671 828-1176, Q903P)
In short: as §1

PUM1 PUF domain R3-GCK = PUM1 PUF domain R3-GCK (Homo sapiens, UniProt Q14671 828-1176, C935G;R936C;Q939K)
In short: as §1

PUM1 PUF domain R7-GCR = PUM1 PUF domain R7-GCR (Homo sapiens, UniProt Q14671 828-1176, S1079G;N1080C;E1083R)
In short: as §1

PUM1 PUF domain R8-MYF = PUM1 PUF domain R8-MYF (Homo sapiens, UniProt Q14671 828-1176, N1122M;Q1126F)
In short: as §1

PUM1 PUF domain R5-SQA = PUM1 PUF domain R5-SQA (Homo sapiens, UniProt Q14671 828-1176, C1007S;R1008Q;Q1011A)
In short: as §1

PUM1 PUF domain R6-IFG = biological target: T4, PUM1 PUF domain R6-IFG (Homo sapiens, UniProt Q14671 828-1176, N1043I;Y1044F;Q1047G)
T4 sequence: T1 sequence with Q216I, Y217F, V220G
In short: as §1

PUM1 PUF domain R5-KDK = PUM1 PUF domain R5-KDK (Homo sapiens, UniProt Q14671 828-1176, C1007K;R1008D;Q1011K)
In short: as §1

PUM1 PUF domain R5-SQK = PUM1 PUF domain R5-SQK (Homo sapiens, UniProt Q14671 828-1176, C1007S;R1008Q;Q1011K)
In short: as §1

PUM1 PUF domain R1-KFL = PUM1 PUF domain R1-KFL (Homo sapiens, UniProt Q14671 828-1176, S863K;R864F;Q867L)
In short: as §1

PUM1 PUF domain R1-NFS = PUM1 PUF domain R1-NFS (Homo sapiens, UniProt Q14671 828-1176, S863N;R864F;Q867S)
In short: as §1

Chain of PUM1 PUF domain R3-DWV (Q14671 828-1176 C935D/R936W/Q939V): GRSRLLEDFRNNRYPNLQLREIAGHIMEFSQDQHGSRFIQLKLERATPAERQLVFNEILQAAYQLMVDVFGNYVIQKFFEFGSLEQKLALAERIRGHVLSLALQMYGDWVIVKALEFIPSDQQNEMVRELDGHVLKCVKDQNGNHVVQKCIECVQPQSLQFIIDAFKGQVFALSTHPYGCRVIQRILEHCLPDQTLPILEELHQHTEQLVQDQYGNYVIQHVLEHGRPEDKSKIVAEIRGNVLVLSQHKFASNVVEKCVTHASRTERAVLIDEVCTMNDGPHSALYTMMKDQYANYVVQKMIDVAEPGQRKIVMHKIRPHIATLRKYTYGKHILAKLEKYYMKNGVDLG
Chain of PUM1 PUF domain R3-YYR (Q14671 828-1176 C935Y/R936Y/Q939R): as the sequence (Q14671 828-1176 C935D/R936W/Q939V) above, with D108Y, W109Y, V112R counted along it
Chain of PUM1 PUF domain R3-GCK (Q14671 828-1176 C935G/R936C/Q939K): as the sequence (Q14671 828-1176 C935D/R936W/Q939V) above, with D108G, W109C, V112K counted along it
Chain of PUM1 PUF domain R1-NFS (Q14671 828-1176 S863N/R864F/Q867S): as the sequence (Q14671 828-1176 C935D/R936W/Q939V) above, with S36N, R37F, Q40S, D108C, W109R, V112Q counted along it
Chain of PUM1 PUF domain R8-MYF (Q14671 828-1176 N1122M/Q1126F): as the sequence (Q14671 828-1176 C935D/R936W/Q939V) above, with D108C, W109R, V112Q, N295M, Q299F counted along it
Chain of PUM1 PUF domain R2-NYP (Q14671 828-1176 Q903P): as the sequence (Q14671 828-1176 C935D/R936W/Q939V) above, with Q76P, D108C, W109R, V112Q counted along it
Chain of PUM1 PUF domain R2-LPC (Q14671 828-1176 N899L/Y900P/Q903C): as the sequence (Q14671 828-1176 C935D/R936W/Q939V) above, with N72L, Y73P, Q76C, D108C, W109R, V112Q counted along it
Chain of PUM1 PUF domain R7-LMF (Q14671 828-1176 S1079L/N1080M/E1083F): as the sequence (Q14671 828-1176 C935D/R936W/Q939V) above, with D108C, W109R, V112Q, S252L, N253M, E256F counted along it
Chain of PUM1 PUF domain R2-KVA (Q14671 828-1176 N899K/Y900V/Q903A): as the sequence (Q14671 828-1176 C935D/R936W/Q939V) above, with N72K, Y73V, Q76A, D108C, W109R, V112Q counted along it
Chain of PUM1 PUF domain R5-SQA (Q14671 828-1176 C1007S/R1008Q/Q1011A): as the sequence (Q14671 828-1176 C935D/R936W/Q939V) above, with D108C, W109R, V112Q, C180S, R181Q, Q184A counted along it

GGCUAGAACUAGUGGAUCCCCCGGCGCCCGGCGGCUCGAGCCCGGGUAAGUGUAAAGAGUCUGCAUGCCGCCGGGCGCCAUGCCUGCAGGUCGACUCUAGAAAACAUG
binding signal (PUM1 PUF domain R2-LPC): 3.13 log2 enrichment (interaction score) | binding signal (PUM1 PUF domain R2-KVA): 3.4 log2 enrichment (interaction score)

GGCUAGAACUAGUGGAUCCCCCGGCGCCCGGCGGCUCGAGCCCGGGUAAGUUUAAAUAGUCUGCAUGCCGCCGGGCGCCAUGCCUGCAGGUCGACUCUAGAAAACAUG
binding signal (PUM1 PUF domain R7-CSR): 3.61 log2 enrichment (interaction score) | binding signal (PUM1 PUF domain R7-LMF): 3.84 log2 enrichment (interaction score)

GGCUAGAACUAGUGGAUCCCCCGGCGCCCGGCGGCUCGAGCCCGGGUAAGUGUAAAUAGUCUGCAUGCCGCCGGGCGCCAUGCCUGCAGGUCGACUCUAGAAAACAUG
binding signal (PUM1 PUF domain R8-PFR): 3.82 log2 enrichment (interaction score) | binding signal (PUM1 PUF domain R6-QYV): 3.63 log2 enrichment (interaction score) | binding signal (PUM1 PUF domain R6-KYL): 5.29 log2 enrichment (interaction score) | binding signal (PUM1 PUF domain R6-IWG): 3.59 log2 enrichment (interaction score) | binding signal (PUM1 PUF domain R3-DWV): 2.15 log2 enrichment (interaction score) | binding signal (PUM1 PUF domain R3-YYR): 3.94 log2 enrichment (interaction score) | binding signal (PUM1 PUF domain R2-NYP): 4.08 log2 enrichment (interaction score)

GGCUAGAACUAGUGGAUCCCCCGGCGCCCGGCGGCUCGAGCCCGGGUAAGUGUAAGUAGUCUGCAUGCCGCCGGGCGCCAUGCCUGCAGGUCGACUCUAGAAAACAUG
binding signal (PUM1 PUF domain R3-DWV): 3.22 log2 enrichment (interaction score) | binding signal (PUM1 PUF domain R3-GCK): 2.22 log2 enrichment (interaction score)

GGCUAGAACUAGUGGAUCCCCCGGCGCCCGGCGGCUCGAGCCCGGGUAAGUCUAAAUAGUCUGCAUGCCGCCGGGCGCCAUGCCUGCAGGUCGACUCUAGAAAACAUG
binding signal (PUM1 PUF domain R7-GCR): 5.49 log2 enrichment (interaction score)

GGCUAGAACUAGUGGAUCCCCCGGCGCCCGGCGGCUCGAGCCCGGGUAAGUGUAACUAGUCUGCAUGCCGCCGGGCGCCAUGCCUGCAGGUCGACUCUAGAAAACAUG
binding signal (PUM1 PUF domain R3-YYR): 2.31 log2 enrichment (interaction score)

GGCUAGAACUAGUGGAUCCCCCGGCGCCCGGCGGCUCGAGCCCGGGUAAGUGUAAUUAGUCUGCAUGCCGCCGGGCGCCAUGCCUGCAGGUCGACUCUAGAAAACAUG
binding signal (PUM1 PUF domain R3-GCK): 2.81 log2 enrichment (interaction score)

GGCUAGAACUAGUGGAUCCCCCGGCGCCCGGCGGCUCGAGCCCGGGUAAGCGUAAAUAGUCUGCAUGCCGCCGGGCGCCAUGCCUGCAGGUCGACUCUAGAAAACAUG
binding signal (PUM1 PUF domain R8-PFR): 5.6 log2 enrichment (interaction score) | binding signal (PUM1 PUF domain R8-MYF): 2.53 log2 enrichment (interaction score)

GGCUAGAACUAGUGGAUCCCCCGGCGCCCGGCGGCUCGAGCCCGGGUAAGUGUGAAUAGUCUGCAUGCCGCCGGGCGCCAUGCCUGCAGGUCGACUCUAGAAAACAUG
binding signal (PUM1 PUF domain R5-SQA): 3.09 log2 enrichment (interaction score)

GGCUAGAACUAGUGGAUCCCCCGGCGCCCGGCGGCUCGAGCCCGGGUAAGUGAAAAUAGUCUGCAUGCCGCCGGGCGCCAUGCCUGCAGGUCGACUCUAGAAAACAUG
binding signal (PUM1 PUF domain R6-IFG): 4.32 log2 enrichment (interaction score) | binding signal (PUM1 PUF domain R6-IWG): 1.15 log2 enrichment (interaction score)

GGCUAGAACUAGUGGAUCCCCCGGCGCCCGGCGGCUCGAGCCCGGGUAAGUGUCAAUAGUCUGCAUGCCGCCGGGCGCCAUGCCUGCAGGUCGACUCUAGAAAACAUG
binding signal (PUM1 PUF domain R5-KDK): 2.95 log2 enrichment (interaction score)

GGCUAGAACUAGUGGAUCCCCCGGCGCCCGGCGGCUCGAGCCCGGGUAAGUGUUAAUAGUCUGCAUGCCGCCGGGCGCCAUGCCUGCAGGUCGACUCUAGAAAACAUG
binding signal (PUM1 PUF domain R5-SQK): 2.21 log2 enrichment (interaction score)

GGCUAGAACUAGUGGAUCCCCCGGCGCCCGGCGGCUCGAGCCCGGGUAAGUGUAAAUCGUCUGCAUGCCGCCGGGCGCCAUGCCUGCAGGUCGACUCUAGAAAACAUG
binding signal (PUM1 PUF domain R1-KFL): 4.43 log2 enrichment (interaction score)

GGCUAGAACUAGUGGAUCCCCCGGCGCCCGGCGGCUCGAGCCCGGGUAAGUGUAAAUUGUCUGCAUGCCGCCGGGCGCCAUGCCUGCAGGUCGACUCUAGAAAACAUG
binding signal (PUM1 PUF domain R1-KFL): 2.99 log2 enrichment (interaction score) | binding signal (PUM1 PUF domain R1-NFS): 7.9 log2 enrichment (interaction score)
